Values joined by “and” are separate entries in the source; they are usually repeats but may differ in a detail not shown here. Equal entries are not always repeated. Unmarked numbers belong to inactive results. Results filed as inconclusive are left out. Active and inactive are the calls of the source. Unless noted, no rule for the calls is given here.
Tested on: not listed separately
Assay: qHTS assay to identify inhibitors of the type 1 interferon - major histocompatibility complex class I in skeletal muscle: Counter screen cell viability and HiBit confirmation (AID 1347412; active = well fitted inhibition curve with a large enough effect; also: nearly all actives have a fitted effect of over 60% in size; also: potency is read from the fitted curve at half-maximal effect; as to activity change, negative = inhibition: % is scaled to controls: 0 for no effect and ±100 for the full control effect)
Details: iHSKM muscle cells + IFN-b, HiBiT or CellTiter-Glo, 24 h; Potency: HiBiT; Viability, at 45.9 µM (top of the series); activity change, negative = inhibition: at the top concentration
In short: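 CRISPR HLA-B*08:01-HiBit immortalized human myoblasts (C25cl48) stimulated with 4 ng/ml IFN-beta and compounds (12-point 1:3, top 46 uM final) for 24 h at 37 C. Duplicate plates read by HiBit lytic luminescence or CellTiter Glo ATP.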

| SMILES | Potency | activity change, negative = inhibition [%] |
| --- | --- | --- |
| CC1(C(=O)O)C2CCC(O2)C1(C)C(=O)O (centres undefined) | inactive | – |
| C[C@@H]1O[C@@H](O[C@H]2C[C@@H](O)[C@]3(CO)[C@@H]4C(CC[C@]3(O)C2)[C@@]2(O)CC[C@H]([C@@H]3COC(=O)C3)[C@@]2(C)C[C@H]4O)[C@H](O)[C@H](O)[C@H]1O (some centres undefined) | 0.557 µM (active) | – |
| CNc1ccc2oc(C[C@H]3O[C@@]4(CC[C@H]3C)O[C@H]([C@H](C)C(=O)c3ccc[nH]3)[C@H](C)C[C@H]4C)nc2c1C(=O)O | 2.49 µM (active) | – |
| CC(C)(C)c1cc(C=C(C#N)C#N)cc(C(C)(C)C)c1O | – | -28.8 |
| c1ccc2c(c1)[I+]c1ccccc1-2 | 7.01 µM (active) | – |
| Cc1c2ccncc2c(C)c2c1[nH]c1ccccc12 | 15.7 µM (active) | – |

Biological target: Nuclear receptor subfamily 1 group I member 2 (Rattus norvegicus) (UniProt Q9R1A7)
Sequence (Q9R1A7 whole entry, looked up): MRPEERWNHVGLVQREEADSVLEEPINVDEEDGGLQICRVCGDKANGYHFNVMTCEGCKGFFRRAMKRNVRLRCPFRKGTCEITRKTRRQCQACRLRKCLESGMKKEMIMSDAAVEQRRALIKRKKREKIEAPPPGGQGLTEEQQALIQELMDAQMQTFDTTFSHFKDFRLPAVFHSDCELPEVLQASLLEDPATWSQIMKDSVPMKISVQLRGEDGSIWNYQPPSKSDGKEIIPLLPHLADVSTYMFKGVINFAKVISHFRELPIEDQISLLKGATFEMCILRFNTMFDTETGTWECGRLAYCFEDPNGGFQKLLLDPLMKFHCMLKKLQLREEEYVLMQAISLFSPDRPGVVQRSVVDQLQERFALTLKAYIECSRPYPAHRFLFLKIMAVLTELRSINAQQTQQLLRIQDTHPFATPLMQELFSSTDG
Assay: qHTS assay for small molecule activators of the rat pregnane X receptor (rPXR) signaling pathway (AID 651751); also: 0% is about no effect
Details: rPXR reporter cells, luciferase (One-Glo), 24 h

| SMILES | max response |
| --- | --- |
| O=C(O)c1cc[c]([Hg][Cl])cc1 | -6.42% |
| COc1ccc2c(c1OC)C(=O)OC2C1c2cc3c(cc2CCN1C)OCO3 (centres undefined) | 3.69% |
| CCOC(=O)c1ccccc1C(=O)OCC | 2.54% and 6.22% and -3.04% |
| NNC(N)=O | 4.4% |
| O=C1C=CC(=O)C=C1 | 0.171% |
| O=C1CCO1 | -3.35% |

Tested on: not listed separately
Assay: qHTS assay for small molecule activators of the human pregnane X receptor (PXR) signaling pathway (AID 720659); also: 0% is about no effect
Details: DPX-2 HepG2 CYP3A4-luciferase, 24 h; series mostly up to 92.3 µM; activation: at the top concentration

| SMILES | activation [%] | outcome |
| --- | --- | --- |
| O=C(O)c1cc[c]([Hg][Cl])cc1 | 2.17 | – |
| CC[C@H](C)[C@H]1O[C@]2(C=C[C@@H]1C)C[C@@H]1C[C@@H](C/C=C(\C)[C@@H](O[C@H]3C[C@H](OC)[C@@H](O[C@H]4C[C@H](OC)[C@@H](O)[C@H](C)O4)[C@H](C)O3)[C@@H](C)/C=C/C=C3\CO[C@@H]4[C@H](O)C(C)=C[C@@H](C(=O)O1)[C@]34O)O2 | -23.4 | – |
| ClC(Cl)(Cl)Cl | – | inactive |
| CCOC(=O)c1ccccc1C(=O)OCC | – | inactive |
| NNC(N)=O | -0.349 | – |
| O=C1C=CC(=O)C=C1 | -8.76 | – |
| O=C1CCO1 | -8.54 | – |

From PubChem BioAssay (NCATS)
